TRHR enhancer: qHTS for Small Molecule Agonists and Allosteric Enhancers of Human TRH Receptor: Primary Screen for Enhancers; Thyrotropin-releasing hormone receptor (Homo sapiens), P34981; TRHR cells, fluo-8 calcium fluorescence, EC20 TRH enhancement; enhancement, % at 2 µM; 360,000 compounds, 0.66% hits; in the data active = enhancement above about 30%; also: 0% is about no effect
Target sequence (P34981 whole entry, looked up): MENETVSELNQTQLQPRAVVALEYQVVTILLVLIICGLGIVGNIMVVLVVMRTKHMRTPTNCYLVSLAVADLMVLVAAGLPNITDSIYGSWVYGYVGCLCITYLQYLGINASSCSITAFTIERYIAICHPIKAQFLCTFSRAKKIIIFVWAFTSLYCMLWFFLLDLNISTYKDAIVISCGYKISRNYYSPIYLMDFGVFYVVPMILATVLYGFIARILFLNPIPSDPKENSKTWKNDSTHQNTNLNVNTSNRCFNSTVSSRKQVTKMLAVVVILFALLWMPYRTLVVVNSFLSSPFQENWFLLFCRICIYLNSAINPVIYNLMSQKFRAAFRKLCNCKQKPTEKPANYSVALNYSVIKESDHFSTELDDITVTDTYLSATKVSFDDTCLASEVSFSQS
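Enhancer read-out: after compound pinning and an initial kinetic agonist-mode read, an EC20 of TRH (10 nM final) was injected and fluo-8 calcium signal (Ex 480/Em 530) followed at 1 s/cycle for 100 cycles in TRHR-expressing cells.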
D1 antagonist: Antagonist of Human D 1 Dopamine Receptor: qHTS; HEK293 TREx D1 cells, calcium flux, dopamine EC80; stronger effect = lower value; activity change, negative = inhibition, % at 10 µM; 360,000 compounds, 3.2% hits; AID 504652, 2011; in the data active = activity change below about -30%; also: % is scaled to controls: 0 for no effect and ±100 for the full control effect
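Compound effects on dopamine-evoked calcium signalling were measured in tetracycline-induced HEK293 Trex D1 cells. Dopamine at EC80 followed a 180 s compound pre-read, and fluorescence was tracked kinetically for 180 s more.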
TRHR agonist: qHTS for Small Molecule Agonists and Allosteric Enhancers of Human TRH Receptor: Primary Screen for Agonists | Thyrotropin-releasing hormone receptor (Homo sapiens), P34981 | TRHR cells, calcium flux fluo-8, FDSS agonist mode | activation, % at 2 µM | 360,000 compounds, 0.18% hits | AID 493084, 2011; also: 0% is about no effect
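Read-out: compound-evoked intracellular calcium rise in TRHR cells, fluo-8 dye, kinetic FDSS fluorescence at 1 s/cycle following a 10-cycle baseline. Cells cultured overnight before dye loading (30 min–1.5 h, RT).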
D1 PAM: Potentiators of Human D1 Dopamine Receptor: qHTS | potentiation, % at 10 µM | HEK293 TREx D1 cells, calcium flux, dopamine EC20 potentiation | D(1A) dopamine receptor (Homo sapiens), P21728 | 360,000 compounds, 0.036% hits; in the data active = potentiation above about 30%; also: 0% is about no effect
D1 ag: Allosteric Agonists of the Human D1 Dopamine Receptor: qHTS; activation, % at 2 µM; 360,000 compounds, 1% hits; HEK293 T-REx D1 cells, calcium flux, agonist mode; also: 0% is about no effect
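Inducible HEK293 T-REx D1 cells, force-coupled to calcium signalling, were plated at 4000 cells/well with tetracycline and held overnight at 30 C. After no-wash calcium dye loading, compound-evoked calcium rise over 180 s flagged agonists.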
Starred values were filed as active, the others as inactive; nt = not tested or not shown; ! = not active in a repeat. Most compounds without a hit are left out; they make up all but 4.7% or so of the library. Rule as the data show it, unless noted: active = activation above about 30%; inactive = the rest.

SMILES	TRHR enhancer	D1 antagonist	TRHR agonist	D1 PAM	D1 ag
CCOC(=O)C1=C(C)OC(N)=C(C(=O)OCC)C1c1cccnc1 (stereo not given)	1	-33*	-1	-7	-1
CC(=O)Nc1ccc(NC(C)=O)s1	1	-34*	0	-5	2
O=C(NCC1CCCO1)C(c1ccncc1)N(Cc1cccs1)C(=O)CN1C(=O)c2ccccc2S1(=O)=O (stereo not given)	5	0	0	7	42*
COc1cc2c(c(OC)c1OC)-c1c(cc3c(c1OC)OCO3)C1OC2[C@@H](C)[C@H]1C (stereo not given in full)	9	-46*	0	-2	2
Cc1ccc(C)c(NC(=O)C(=O)NCCc2c[nH]c3ccccc23)c1	8	8	0	-12	2
Cc1nc(CNS(=O)(=O)c2ccc3c(c2)CCCC3)cs1	9	-46*	-1	-11	10
O=C(N/N=C/c1ccc(OC(=O)c2ccccc2Cl)cc1)c1cc(O)cc(O)c1	2	-7	1	-2	2
Cc1ccc(S(=O)(=O)NCCc2ccncc2)cc1	16	-1	-1	-3	0
COc1cc(OC)c(NC(=O)c2ccccc2F)cc1Cl	2	12	0	2	1
Cc1cccc(-n2ccnc2SCC(=O)Nc2ccccc2C(F)(F)F)c1	-4	-40*	0	-4	1
O=C(NC1=NCCS1)c1ccccc1Cl	-2	-8	0	-4	2
CSc1ncc(Cl)c(C(=O)Nc2c(C(=O)c3ccc(C)c(F)c3)oc3ccccc23)n1	1	-4	0	-1	1
Oc1c(C(c2ccccc2)N2CCC3(CC2)OCCO3)sc2nc(-c3ccco3)nn12 (stereo not given)	-2	nt	0	0	-4
CC1CCN(S(=O)(=O)c2ccc3c(c2)CC(C)N3C(=O)C2CCC2)CC1 (stereo not given)	-7	-34*	0	-13	12
CCOC(=O)c1c(C)[nH]c(CCC(=O)NC(C)c2ccccc2)c1C (stereo not given)	-3	-9	0	-1	3
O=[N+]([O-])c1cccc(-c2ccc(C(=S)N3CCOCC3)o2)c1	4	-35*	0	-2	0
O=C(N/N=C/c1ccc(OC(=O)c2ccccc2)c([N+](=O)[O-])c1)c1ccc(O)cc1	-3	-33*	-1	-10	4
CN(C(=O)c1ccc2c(c1)N(Cc1ccccc1F)C(=O)c1ccccc1S2(=O)=O)C1CCCCC1	-7	1	0	-6	4
O=C(CSc1ncc(-c2ccccc2)[nH]1)Nc1cccc(Br)c1	-4	-19	1	-3	6
COc1cc(Cn2c(=O)oc3ccc(C)cc32)ccc1OC(C)C	-9	-33*	1	-12	11
Cn1c(C(=O)NCc2ccccc2Cl)cc2sc(Cl)cc21	-5	-29	0	-8	3
O=C(Nc1nnc(S(=O)(=O)N2CCc3ccccc32)s1)c1ccccc1	12	8	0	-1	0
COCCNC(=S)N1CCN(c2nc(-c3ccccc3)cs2)CC1	3	-15	-1	-5	8
O=C(CN(c1cccc(C(F)(F)F)c1)S(=O)(=O)c1ccc(Cl)c([N+](=O)[O-])c1)NCc1ccccc1	-6	-31*	0	-9	5
Cn1nc(C(C)(C)C)cc1C(=O)NN1CCOCC1	2	-3	0	4	2
SMILES	TRHR enhancer	D1 antagonist	TRHR agonist	D1 PAM	D1 ag
CCc1ccc(N(CC)C(=O)c2cc3c(=O)oc4ccc(C)cc4c3s2)cc1	0	8	0	-4	2
O=C(CSc1nccn1-c1ccc(Cl)cc1)Nc1ccc2c(c1)OCO2	1	-49*	-1	-10	5
O=C(Nc1ccc(F)cc1)c1cc(-c2ccncc2)nc2c(Cl)cccc12	1	-14	2	-8	2
COC(=O)c1ccc(C(=O)OC)c(NC(=O)c2cnn3c(C(F)F)cc(-c4ccc(C)cc4)nc23)c1	1	-4	-1	-7	-1
CCOC(=O)C1=C(C)OC(N)=C(C(=O)OCC)C1c1ccncc1 (stereo not given)	-9	0	0	0	0
COc1ccc(C(=O)Nc2ncc(C)s2)cc1S(=O)(=O)N1CCOCC1	32*	12	2	-4	0
CCc1cccc(NCc2ccccc2-c2nnc(-c3ccccc3Cl)o2)c1	0	9	1	0	1
CCOC(=O)c1sc(NC(=O)c2c(-c3ccccc3)c(-c3ccccc3)nn(C)c2=O)nc1C	5	15	-2	2	0
Cc1ccc(CNc2ncnc3c2cnn3-c2ccccc2)cc1	-4	60	0	2	53*
CCc1ccc(CN2CCC(n3nccc3NC(=O)C3CCCC3)CC2)cc1	7	68	0	32*	9
COc1cc(/C=C/c2nc(C#N)c(N3CCCCCC3)o2)cc(OC)c1OC	-1	-13	-1	-3	1
O=C(NCCN1CCN(c2ccccc2)CC1)Nc1cccc(Br)c1	20	-45*!	-1	-1	50*
Cc1ccc(NC(=O)N2CCN(c3ccc(Cl)c(Cl)c3)CC2)cc1	-2	-30*	0	-3	16
CN1CCc2c(sc(NC(=O)CSc3ccc(F)cc3)c2-c2nc3ccccc3s2)C1	-13	-22	102*	-1	399*
N#Cc1c(SCC(=O)Nc2ccccc2C(F)(F)F)sc2c(O)cc(=O)[nH]c12	1	-33*	1	-10	2
CC(=O)c1c(C)nc2nc(-c3ccccc3)nn2c1C	2	-1	0	-2	0
Cc1ccc(N2C(=O)C3C4C=CC(CNC(=S)Nc5ccc(Cl)cc5)(O4)C3C2=O)cc1 (stereo not given)	-4	-31*	0	-10	13
CCOc1ccc(S(=O)(=O)Nc2cccc(C(=O)NCC(c3ccccc3)N(C)C)c2)cc1 (stereo not given)	-3	8	4	2	35*
Cc1ccc(CNC(=O)C2CCN(C(=O)c3cnn(-c4ccccc4)c3-n3cccc3)CC2)cc1	8	-3	0	-5	1
CCOc1ccc(/C=N/OCC(=O)NC(c2ccccc2)c2ccccc2)cc1	6	6	0	3	33*
CCOC(=O)C1=C(COC(=O)/C=C/c2ccc(OC)c(OC)c2)NC(=O)NC1C (stereo not given)	-2	3	-1	2	2

Source: PubChem
